The list is not random: actives were taken first. Their share in the collection is about 13%.
HCV inh: qHTS Assay for Inhibitors of Hepatitis C Virus (HCV); Huh7.5.1 HCVcc-Cre infection, luciferase reporter, 44 h; Potency, µM (series often up to 41.8 µM), without a hit: at the top dose activity change, negative = inhibition, most hits filed as inhibitors; 3.4% of 340,000 active; AID 651820, 2012; active = well fitted inhibition curve with a large enough effect; inconclusive = small, poorly fitted or top-dose-only effect, or another doubt; inactive = no such curve, though single readings can be large or run the other way; also: potency is read from the fitted curve at half-maximal effect; % is scaled to controls: 0 for no effect and ±100 for the full control effect
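1,000 cells/well; 4 h culture; + compound; + HCVcc-Cre (~0.5 moi); 44 h; luciferase substrate, RT 15 min; read 15 sec.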
Cycloheximide cs: Cycloheximide Counterscreen for Small Molecule Inhibitors of Shiga Toxin; cell reporter, cycloheximide protein synthesis inhibition counterscreen; max response, %; 12% of 300,000 active; in the data active = max response mostly above about 13%, no sharp cut-off; inactive = mostly below about 14%; also: read at 38.3 µM for the half of the compounds with a filed dose; 0% is about no effect
FMDV inh: High Throughput Screening for Foot and Mouth Disease Virus Antivirals | FMDV antiviral cell-based qHTS | Potency, µM (doses to about 57.9 µM), for inactives: at the highest dose activity change, negative = inhibition, most hits filed as inhibitors | 1.2% of 410,000 active | AID 1159524, 2015; calls by dose curve; tested in HEK293T cells; also: read-out not given here; potency is read from the fitted curve at half-maximal effect; % is scaled to controls: 0 for no effect and ±100 for the full control effect; nearly all actives have a fitted effect of over 45% in size
Shiga toxin inh: A qHTS for Small Molecule Inhibitors of Shiga Toxin. Vero cells, Shiga toxin protein synthesis inhibition reporter. inhibition, % at 38.7 µM. 9.2% of 290,000 active. AID 2315, 2010; in the data active = inhibition mostly above about 28%, no sharp cut-off; inactive = mostly below about 43%; also: 0% is about no effect
Lassa entry inh: qHTS for Inhibitors of binding or entry into cells for Lassa Virus. Lassa virus pseudotype entry inhibition, cell reporter. 1.2% of 300,000 active. Potency, µM (series often up to 37.9 µM), for the others: top-dose activity change, negative = inhibition, usual class: inhibitors. AID 540256, 2011; calls by dose curve; tested in HEK293 cells; also: potency is read from the fitted curve at half-maximal effect; % is scaled to controls: 0 for no effect and ±100 for the full control effect; nearly all actives have a fitted effect of over 50% in size
Marburg entry inh: qHTS for inhibitors of binding or entry into cells for Marburg Virus. Marburg virus pseudotyped entry inhibition, cell reporter. Potency, µM (doses to about 37.8 µM), without a hit: at the highest dose activity change, negative = inhibition, hits mostly inhibitors. 1.8% of 300,000 active; calls by dose curve; tested in HEK293 cells; also: potency is read from the fitted curve at half-maximal effect; % is scaled to controls: 0 for no effect and ±100 for the full control effect
An asterisk follows results filed as active; ? = inconclusive; nt = not tested or not shown; ! = not active in a repeat; [ ] = dose if it differs, or a comment.

SMILES	HCV inh	Cycloheximide cs	FMDV inh	Shiga toxin inh	Lassa entry inh	Marburg entry inh
CCc1ccc(Nc2n[n+](C)c(-c3ccc(C(=O)O)cc3)s2)cc1	nt	-1	nt	5	nt	nt
Cc1ccc(C)c(NS(=O)(=O)c2cc(C(=O)NCc3ccco3)ccc2C)c1	?	-3	40%	-6	?	-18%
CNc1ncc(C(=O)c2ccc(Br)cc2)s1	-21%	44*	34%	81*	?	?
O=C(N/N=C/c1cccnc1)c1cc(Br)ccc1O	8%	26*	47%	53*	nt	nt
COc1ccc(CN(C(=O)/C=C/c2ccccc2Cl)C2CCS(=O)(=O)C2)cc1 (centres undefined)	-13%	34*	11%	54	nt	nt
Cc1ncsc1C(=O)Nc1nc2c(s1)CC(C)CC2 (centres undefined)	?	27*	27%	82*	-19%	?
Cc1ccc(C(=O)CCC(=O)Nc2ncccc2O)cc1	-1%	nt	23%	nt	-20%	?
O=C(O)c1ccc(CSCc2ccccc2)o1	nt	nt	-13%	nt	nt	nt
CCCCNC(=O)C(NC(=O)c1ccc(C(F)(F)F)cc1)C(=O)c1ccccc1 (centres undefined)	nt	nt	-8%	nt	nt	nt
COc1ccc(NC(=O)CN2CCN(C(=O)N3CCOCC3)CC2)cc1	15%	-7	-4%	-3	-3%	-1%[46.1 µM]
Cc1cc(CSc2ccccc2)ccc1NC(=O)c1ccc(C)c([N+](=O)[O-])c1	-28%	-1	-10%	-1	3%	-14%
CC(C)NC(=O)CSCc1c(F)cccc1Cl	2%	8.4*	21%	9	9%	?
O=C(Cc1ccc(Br)cc1)NC1CCCCC1	1%	22*	50%	20	1%	14%
N/C(=N\OC(=O)c1ccoc1)c1ccc(Br)cc1	0%	74*	56%	90*	nt	nt
CC(Oc1ccccc1Cl)C(=O)Nc1ccc(S(=O)(=O)Nc2nccs2)cc1 (centres undefined)	5%	nt	21%	nt	?	6%[46.1 µM]
Cc1cc(N2CCCCC2)nc2ccc(NC(=O)CCC(=O)N3CCN(c4ccccc4)CC3)cc12	nt	nt	-19%	nt	-14%[46.1 µM]	?
C[C@]12c3[nH]c4ccccc4c3CCN1C(=O)C(CC(=O)NCc1cccc(C(F)(F)F)c1)C[C@@H]2C(=O)N1CCOCC1 (some centres undefined)	?	nt	-24%	nt	nt	nt
COc1ccc2[nH]c(=O)c(CN(Cc3cccs3)Cc3nnnn3C(C)(C)C)cc2c1	-15%	9	-28%	-4	-15%	18µM*!
Nc1ccccc1NC(=O)NC(=O)c1ccccc1	1%	41*	50%	nt	-21%	?
O=C(Nc1ccccc1NC(=O)c1ccc(F)cc1)c1ccc(F)cc1	14%	-4	-4%	-3	nt	nt
O=C(Nc1ccc(Br)cc1)Nc1cnccn1	-5%	22*	23%	53*	nt	nt
COc1cc(OC)nc(Nc2nc(C(C)N)cs2)n1 (centres undefined)	nt	nt	-26%	nt	nt	nt
Cc1nc2c(oc3ccccc32)c(=O)o1	11%	88*	84%	144*	?	7%
COCCn1nnnc1C(C(C)C)N(Cc1ccccc1)Cc1cc2cc(OC)ccc2[nH]c1=O (centres undefined)	?	8	0%	-7	?	-7%[46.1 µM]
O=C(N/N=C/c1c[nH]c2ccccc12)C1CC1c1ccccc1 (centres undefined)	?	1	?	-14	2.8µM*	?
SMILES	HCV inh	Cycloheximide cs	FMDV inh	Shiga toxin inh	Lassa entry inh	Marburg entry inh
COCC(=O)Nc1nc2ccc(C)cc2s1	-6%	52*	12%	65*	?	?
Nc1cc(C(=O)OCC(=O)Nc2ccc(N3CCOCC3)cc2)ccc1Cl	13%	nt	-13%	nt	nt	nt
O=c1/c(=C/c2ccccn2)sc2nc3ccccc3n12	0%	36*	10µM*	126*	-10%	?
CCOc1ccc(OCc2cccc(C(=O)N3CCCC3)c2)cc1	-5%	87*	nt	139*	?	?
Cn1cnc2c(N/N=C/c3cccs3)ncnc21	-1%	31*	-1%	38*	?	?
COc1ccc(C(=O)/C=C/Nc2cc(C)on2)cc1	?	47*	nt	65*	7%	20%
Cc1cc(=O)[nH]c(-c2ccccc2)n1	5%	7	-3%	-21	9%	5%
COc1ccc(NC(=O)c2cccc(S(=O)(=O)N3CCCCC3)c2)c(OC)c1	-20%	-2	-7%	-4	0%[46.1 µM]	-27%[46.1 µM]
COCCN1C(=O)C(CC(=O)Nc2ccc(C(=O)O)cc2)SC1=Nc1ccccc1 (centres undefined)	7%	1	-4%	10	0%	4%
CCOc1ncccc1C(=O)Oc1ccc2c(c1)OCO2	17%	9	2%	33	-18%	0%[46.1 µM]
CCN(CC)c1ccc(Nc2nc(-c3cccnc3)cs2)cc1	-28%	36*	6%	118*	3%	?
c1coc(CNc2nc(N3CCCCC3)nc3ccccc23)c1	?	-1	-6%	-7	?	?
CCCS(=O)(=O)c1nc(S(=O)(=O)c2ccc(C)cc2)c(NC(C)c2ccccc2)s1 (centres undefined)	nt	nt	14%	nt	?	-2%[46.1 µM]
Cc1nc2ccccc2c(=O)n1/N=C/c1ccc2ccccc2c1O	-26%	46*	?	74*	nt	nt
c1ccc(C[C@H]2CN=C(Nc3ccccc3)N2CC2CCCCC2)cc1	-29%	nt	-14%	nt	nt	nt
Cn1c2ccccc2c(=O)c2ccc(-c3ccc4c(c3)OCO4)cc21	?	31*	-1%	46*	nt	nt
CCNc1ccc(N=Nc2c(C)n(C)n(-c3ccccc3)c2=O)cc1	-13%	21*	26%	40	26%	?
Cc1c(C(=O)N(C)C)sc2c1c(=O)n(-c1ccc(Cl)c(Cl)c1)c(=O)n2CC(=O)Nc1cccc(C(F)(F)F)c1	nt	nt	-20%	nt	-9%[46.1 µM]	nt
Cc1cccc(-c2nnc(-c3ccccc3)o2)c1	?	33*	30%	56*	0%	28%
Nc1nc(-c2ccccc2)nn1C(=O)c1ccco1	-10%	8	4%	19	-6%	0%[46.1 µM]
Cc1cccc(N2CCN(C(=O)c3ccccn3)CC2C)c1 (centres undefined)	17%	-2	-3%	-1	-15%[46.1 µM]	-1%[46.1 µM]
CC1(C)NC(C)(C)/C(=C\c2cccs2)C(=O)C1=O	-16%	2	-15%	-3	26%	13µM*
CS(=O)(=O)NCCCNc1ccc(C(F)(F)F)cc1[N+](=O)[O-]	2%	15	-8%	19	nt	nt
CN(C)c1ccc(-c2ccc3ncnc(NCc4ccccc4)c3c2)cc1	nt	nt	10%	nt	nt	nt
O=C(CSc1cn(CC(=O)N2CCCC2)c2ccccc12)Nc1cc(C(F)(F)F)ccc1Cl	nt	nt	-16%	nt	0%[46.1 µM]	nt
COc1cc(C=CC(=O)c2cc(OC)c(OC)c(OC)c2)cc(OC)c1OC	?	nt	13µM*	nt	7.9µM*	?
CCN(CC)C(=O)C(=O)N/N=C/c1cccs1	0%	8	32%	-1	27%	21%

Source: PubChem BioAssay (National Center for Advancing Translational Sciences (NCATS))
